Rows were chosen to be rich in hits. Some 3.7% of all compounds tested hit in one or more screens of this group.
A549 tox – counter-screen for Nrf2 inhibitors: cytotoxicity in A549 cells | hit rate 0.16% among 390,000 | A549 ARE-Fluc cells, CellTiter-Fluor viability, 18-24 h | AID 504648 | Potency, µM (top dose mostly 46 µM), hits mostly inhibitors
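Cytotoxicity counterscreen: CellTiter-Fluor fluorescence was measured in A549 ARE_Fluc cells after 18-24 h of compound exposure in a concentration series. The subsequent BugLite luminescent read reports ARE-luciferase activity.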
ELG1 repair inh – inhibitors of ELG1-dependent DNA repair in HEK293T cells | Potency, µM (highest dose often 46.1 µM), actives largely listed as inhibitors | hit rate 2.3% among 330,000 | HEK293T ELG1-luciferase reporter, luminescence, 16 h; DNA damage induced by 5-fluorouridine | AID 504467; note: nearly all actives have a fitted effect of over 55% in size
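Reporter activity after DNA damage by 5-fluorouridine is monitored. Compound-treated cells incubate 16 hr at 37 °C, then ONE-Glo is added for 30 min before luminescence reading.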
Nrf2 block – inhibitors of Nrf2 signaling | A549 ARE-Fluc reporter, luciferase luminescence, 18-24 h | Potency, µM (titrated, usually from 46 µM), most hits filed as inhibitors | hit rate 2.1% among 360,000; note: nearly all actives have a fitted effect of over 60% in size
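Reporter: ARE-Fluc in A549. Exposure: 18-24 h, 37 °C, 5% CO2, 5% FBS OPTI-MEM. Readouts: fluorescent cytotoxicity (CellTiter-Fluor), then luminescent Nrf2 signal after BugLite.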
Nrf2 ARE act – Nrf2 pathway activation; AID 624171; hit rate 0.31% among 410,000; AREc32 ARE-luciferase reporter (MCF7-derived line), luminescence, 24 h; Potency, µM (top dose mostly 46.1 µM), most hits filed as activators; note: nearly all actives have a fitted effect of over 65% in size
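Each well held 1000 AREc32 cells, which were incubated with compound for 24 hr at 37 deg C after overnight attachment, and ARE reporter activity was quantified by firefly luciferase luminescence.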
Large screens that a line does not name were inactive. Calls come from the whole dose curve; as a rule, active = well fitted curve in the direction sought with a large enough effect; inconclusive = small, poorly fitted or top-dose-only effect, or another doubt; inactive = no such curve, though single readings can be large; an effect the other way counts as inactive or inconclusive.

O=[N+]([O-])c1ccc(O)c(/C=N/Nc2ccc(Cl)nn2)c1	A549 tox inconclusive, ELG1 repair inh inconclusive, Nrf2 block 3.66µM
Cc1cccc(NC(=O)c2ccc(C3SCC(=O)N3CCc3ccccc3)cc2)c1 (stereo not drawn)	ELG1 repair inh 26µM, Nrf2 block inconclusive
COc1ccc(-c2nnc(NC(=O)c3ccc(S(=O)(=O)N4COCC4(C)C)cc3)o2)cc1	Nrf2 block 18.4µM
Cc1onc(-c2c(Cl)cccc2Cl)c1C(=O)N/N=C(\N)COc1ccc(Cl)cc1	ELG1 repair inh inconclusive, Nrf2 block 8.2µM
COc1ccc(C(=O)N2CCN(c3ccc(NC(=O)c4cccs4)cc3)CC2)cc1	ELG1 repair inh 11.6µM
NS(=O)(=O)c1ccc(NC(=O)c2cc(-c3cc(Cl)ccc3O)n[nH]2)cc1	ELG1 repair inh 5.2µM
CCOC(=O)C1=C(C)NC(C)=C(C(=O)OCC)C1C(=O)OCC(=O)NC1(C#N)CCCCC1	ELG1 repair inh inconclusive
CC(=O)OC1c2c(ccc3ccc(=O)oc23)OC(C)(C)C1OC(=O)CC(C)C (stereo not drawn)	none
Cc1cccc(C)c1OCCn1c(C2CC(=O)N(c3cccc(Cl)c3)C2)nc2ccccc21 (stereo not drawn)	A549 tox inconclusive, Nrf2 block 20.6µM (no result: ELG1 repair inh)
CCOc1ccc(NC(=S)NNc2ccnc3cc(Cl)ccc23)cc1	A549 tox inconclusive, ELG1 repair inh 23µM, Nrf2 block inconclusive
C/C(=N\NC(=O)c1c(Cl)c(C)nn1C)c1cccc(NC(=O)c2cccc(F)c2)c1	ELG1 repair inh inconclusive, Nrf2 block 9.2µM
c1cncc(CNc2ncnc3ccc(-c4ccoc4)cc23)c1	ELG1 repair inh inconclusive
Cn1c(=O)c2c(c3ccccc31)OC(=O)CC2c1ccccc1 (stereo not drawn)	none (no result: ELG1 repair inh, Nrf2 block)
Cc1ccc(/C=C2\SC(=S)N(CC(=O)Nc3cccnc3)C2=O)cc1	none
O=C(CCN1CCCCC1)c1ccc2c(c1)OCCO2	Nrf2 ARE act 18µM
COc1ccc(NC(=O)c2ccc3c(=O)n(-c4ccc(OC)cc4OC)c(=S)[nH]c3c2)c(OC)c1	ELG1 repair inh inconclusive, Nrf2 block 26µM
O=C(Nc1ccccc1Cl)c1cc(C2CCCCN2C(=O)c2ccccc2)on1 (stereo not drawn)	none (no result: A549 tox, ELG1 repair inh, Nrf2 block)
CCC(C)Nc1nc2c(c(=O)n(C)c(=O)n2C)n1Cc1ccc(F)cc1 (stereo not drawn)	none
COc1c(C)cccc1C(=O)Nc1ccc(-c2nc3ccccc3s2)c(Cl)c1	Nrf2 block 26µM (no result: ELG1 repair inh)
CCOC(=O)n1cnc2nc(N)nc(SC)c21	none (no result: ELG1 repair inh)
CC(=O)c1c(C)[nH]c(C(=O)Nc2cccc(C(F)(F)F)c2)c1C	A549 tox inconclusive, ELG1 repair inh inconclusive, Nrf2 block 21µM
Cc1cc(OC(C)C(=O)N2CCN(c3ccccc3)CC2)c2c(C)c(C)c(=O)oc2c1 (stereo not drawn)	ELG1 repair inh 16µM
Nc1c(C(=O)NCc2ccccc2)c2nc3ccccc3nc2n1CCCN1CCOCC1	ELG1 repair inh 20.6µM, Nrf2 block inconclusive
Cc1nc(N2CCN(C(=O)c3ccco3)CC2)c2c3c(sc2n1)CCC3	ELG1 repair inh 23µM (no result: Nrf2 block)
Cc1ccnc(Cc2ccccc2)n1	ELG1 repair inh inconclusive
CN1C2CCC1/C(=C\c1ccccc1)C(=O)/C2=C\c1ccccc1	A549 tox inconclusive, ELG1 repair inh inconclusive, Nrf2 block 25.9µM, Nrf2 ARE act inconclusive
Cc1ccc(NC(=O)N2CCN(c3cc(-c4noc(C)n4)ccc3C)CC2)c(F)c1	none (no result: ELG1 repair inh, Nrf2 block)
COc1ccc(S(N)(=O)=O)cc1C(=O)OCC1CCCCC1	none
CC(C)COc1ccc(C(=O)Nc2ccc(NC(=O)c3ccco3)c(Cl)c2)cc1	A549 tox inconclusive, Nrf2 block 16.4µM
COc1ccc(NC(=O)c2c(-c3c(Cl)cccc3Cl)noc2C)cn1	none
COc1cccc(N2CCN(C(=O)c3cc(-c4ccccc4)nc4c3cnn4C(C)C)CC2)c1	ELG1 repair inh 11.6µM, Nrf2 block inconclusive
COc1ccc(NC(=O)CSc2ccc(NC(C)=O)cc2)cc1S(=O)(=O)N1CCOCC1	none
CCOc1cc(-c2nnc(SCC(=O)NCc3ccccc3)nc2-c2ccc(OC)c(OCC)c2)ccc1OC	A549 tox inconclusive (no result: ELG1 repair inh, Nrf2 block)
COc1ccc(CN(C)C(=O)Cc2ccc(OC)c(S(=O)(=O)N3CCOCC3)c2)cc1	Nrf2 block inconclusive
Cc1ccc2nc3c(c(Nc4ccc(C)c(C)c4)c2c1)CCC3	A549 tox inconclusive, Nrf2 block inconclusive (no result: ELG1 repair inh)
Cc1[nH]n(-c2ccccc2)c(=O)c1N=Nc1cccc(Cl)c1	ELG1 repair inh inconclusive, Nrf2 block inconclusive
COc1ccc(N2CCN(C(=O)Cc3csc(NC(=O)Nc4ccccc4OC)n3)CC2)cc1	ELG1 repair inh 16µM, Nrf2 block inconclusive
COc1ccc(CCNC(=O)c2ccccc2NC(=O)CN2CCN(c3ccccc3O)CC2)cc1	ELG1 repair inh 5.2µM, Nrf2 block inconclusive
C[C@@H]1CCCCO[C@@H](CN(C)C(=O)CCC(F)(F)F)[C@@H](C)CN([C@H](C)CO)C(=O)c2cc(N(C)C)ccc2O1	none (no result: A549 tox, ELG1 repair inh, Nrf2 block)
Cc1ccc(NS(=O)(=O)c2ccc(-c3ccccc3)cc2)cc1C	Nrf2 block inconclusive (no result: ELG1 repair inh, Nrf2 ARE act)
CC(C)(C)OC(=O)NCCCNc1ncnc2ccc(-c3ccc4c(c3)OCO4)cc12	none (no result: ELG1 repair inh, Nrf2 ARE act)
NCCCn1c(C(=O)c2cc(Cl)c(N)c(Cl)c2)c2ccc(C(F)(F)F)cc2[n+]1[O-]	none
CCC(=O)N1CCc2cc(Br)cc(S(=O)(=O)N3CCCC(C(=O)N(C)c4ccc(Br)cc4)C3)c21 (stereo not drawn)	none (no result: ELG1 repair inh)
CCOC(=O)c1c(C)n(C)c2ccc(OCC(O)Cn3c(C)nc4ccccc43)cc12 (stereo not drawn)	ELG1 repair inh 11.6µM, Nrf2 block inconclusive
CCOC(=O)CSc1ccc(C(=O)NCCCN2CCOCC2)cc1[N+](=O)[O-]	none
Cc1c(C(=O)N2CCN(c3ccc(F)cc3)CC2)sc2ncnc(N3CCN(c4ccccn4)CC3)c12	ELG1 repair inh 6.5µM, Nrf2 block inconclusive
Cc1ccccc1C(=O)N1CCN(c2ccc(NC(=O)c3ccc4c(c3)OCCO4)cc2)CC1	ELG1 repair inh inconclusive, Nrf2 block 20.6µM
Cn1c(=S)oc2ccccc21	none
CN(Cc1nccs1)C(=O)c1ccc2nc(Cc3ccccc3F)oc2c1	ELG1 repair inh inconclusive, Nrf2 block inconclusive
Cc1nn(-c2ccccc2)nc1C(=O)Oc1cc(C(F)(F)F)nn1-c1ccccc1	none
N/C(=N\OC(=O)c1ccc(Br)cc1)c1ccccc1	ELG1 repair inh inconclusive, Nrf2 ARE act 8.9µM (no result: Nrf2 block)
CCOC(=O)C(=O)N1CCC(C(=O)OC)CC1	none
CC(=O)N1CCN(c2ccc(NCc3ccc(C)cc3)cc2)CC1	ELG1 repair inh inconclusive
C=Cc1ccc(Cn2c(C(=O)O)c(CNCc3ccccc3)c3ccc(OC)cc32)cc1	A549 tox inconclusive (no result: ELG1 repair inh)
C[C@H]1CN(CCc2ccccc2)C(=O)[C@@H]1CC(=O)Nc1ccccc1	none (no result: A549 tox, ELG1 repair inh, Nrf2 block)
O=C(NCc1ccc2c(c1)OCO2)c1nc(S(=O)(=O)Cc2ccccc2)ncc1Cl	Nrf2 block inconclusive
COc1ccccc1CNC(=O)Cc1csc(NC(=O)Nc2ccccc2OC)n1	ELG1 repair inh inconclusive
O=C1OCCC1Sc1nnc(-c2ccccc2)o1 (stereo not drawn)	none
CCOc1ccccc1/C=C/c1onc(C)c1S(=O)(=O)N1CCC(C(=O)N(CC)CC)CC1	ELG1 repair inh 5.8µM

From PubChem BioAssay
